# MBNL1-CUG inh: MBNL1-poly(CUG) RNA binding inhibition. Q9NR56. TR-FRET MBNL1-His/biotin-(CUG)12 binding, 665/545 ratio. Potency, µM (titrated, usually from 57.5 µM), without a hit: at the highest dose activity change, negative = inhibition, usual class: inhibitors. hit rate 0.036% among 280,000; active = well fitted inhibition curve with a large enough effect in the signal ratio, with a control signal flat, not every such curve was filed as active; inconclusive = small, poorly fitted or top-dose-only effect, or effect the other way, or a change in a side signal; inactive = no such curve, though single readings can be large or run the other way; the % refers to the signal ratio; also: potency is read from the fitted curve at half-maximal effect; % is scaled to controls: 0 for no effect and ±100 for the full control effect
# Target sequence (Q9NR56 whole entry, looked up): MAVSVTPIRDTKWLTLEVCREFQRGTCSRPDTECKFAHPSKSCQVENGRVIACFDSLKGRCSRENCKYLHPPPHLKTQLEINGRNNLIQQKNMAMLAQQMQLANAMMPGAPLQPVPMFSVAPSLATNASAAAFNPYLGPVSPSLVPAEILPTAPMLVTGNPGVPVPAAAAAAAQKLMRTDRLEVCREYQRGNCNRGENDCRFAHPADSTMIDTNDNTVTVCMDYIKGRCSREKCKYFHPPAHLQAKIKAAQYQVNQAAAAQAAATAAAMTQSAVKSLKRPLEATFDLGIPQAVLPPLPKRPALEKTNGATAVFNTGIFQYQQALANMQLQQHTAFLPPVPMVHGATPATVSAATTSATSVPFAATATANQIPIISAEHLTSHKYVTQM
#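 MBNL1-His + Biotin-(CUG)12, cpd titration 92 nM–58 uM; Tb anti-His Ab 0.055 ng/ul, SA-XL665 5 nM (final); 60 min RT; ratiometric 665/545 nm, Ex 340 nm; normalized to buffer and full-complex controls.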
# DRD3 agonist: activates the human D3 dopamine receptor | max activation, % | AID 652048 | D3R DiscoveRx beta-arrestin cells, luminescence, 90 min | hit rate 0.58% among 410,000; in the data active = max activation above about 30%; also: 0% is about no effect
# Target sequence (P35462 whole entry, looked up): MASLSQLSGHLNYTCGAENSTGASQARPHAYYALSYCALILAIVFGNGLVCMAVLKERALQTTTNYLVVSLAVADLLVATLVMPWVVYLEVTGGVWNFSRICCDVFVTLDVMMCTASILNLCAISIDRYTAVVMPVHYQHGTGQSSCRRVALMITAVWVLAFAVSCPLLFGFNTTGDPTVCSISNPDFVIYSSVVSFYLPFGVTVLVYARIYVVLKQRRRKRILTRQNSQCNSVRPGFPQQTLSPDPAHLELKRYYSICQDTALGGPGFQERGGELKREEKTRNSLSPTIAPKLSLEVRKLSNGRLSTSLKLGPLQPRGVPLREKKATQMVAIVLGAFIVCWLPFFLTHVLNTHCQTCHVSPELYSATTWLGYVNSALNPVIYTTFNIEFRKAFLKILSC
#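 Cells at 1500/well, incubated overnight, then treated with pinned compounds (dopamine as control) for 90 min at 37 degrees C. DiscoveRx reagent added for 30 - 60 minutes at room temperature; luminescence read.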
# CBFb RUNX1 block: CBF-beta/RUNX1 interaction disruption; Q01196+Q13951; AlphaScreen CBFb-His/RUNX1-biotin binding, biochemical; Potency, µM (series often up to 59.8 µM), inactives show at the top dose activity, negative = inhibition, actives largely listed as inhibitors; 230,000 tested, under 10 active; also: % of control where 0% means no effect
#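 CBFb-His/RUNX1-biotin, 30 nM each, preincubated 20 min RT; compound 15 min RT; Ni + streptavidin beads 50 ng each, 90 min RT; AlphaScreen read.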
# Integrin act MD: activates integrin-mediated alleviation for muscular dystrophy; alpha7betagal myoblasts, beta-gal FDG fluorescence, 48 h; AID 624291; hit rate 0.064% among 350,000; Potency, µM (series often up to 38.3 µM), for the others: at the highest dose activation, actives largely listed as activators;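 also: potency is read from the fitted curve at half-maximal effect; 100% = response of the positive control SU9516; nearly all actives have a fitted effect of over 60% in size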
#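 alpha7betagal+/- myoblasts (passage 13, 250/well) treated 48 h at 37C with compounds at 1:260 dilution of DMSO stock. Lysed, then beta-galactosidase activity read as FDG fluorescence (ex 480/em 540) after 30 min, with pre-read for autofluorescence.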
# PTHR1 agonist: agonists of human PTHR1 parathyroid hormone receptor; HEK293 GP2 PTHR1 cells, GloSensor cAMP luminescence, 1 h; Q03431; hit rate 0.075% among 410,000; AID 743266; Potency, µM (titrated, usually from 115 µM), without a hit: at the top dose activation, usual class: activators; also: potency is read from the fitted curve at half-maximal effect; nearly all actives have a fitted effect of over 55% in size
#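 HEK-293-derived GP2 cells expressing PTHR1 and a GloSensor cAMP reporter, 3,000/well, plated overnight, given luciferin plus IBMX (each 0.5 mM as added) for 1 h at 37 °C, then compound for 1 h at 37 °C. Luminescence was read after 15 min at room temperature.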
# D3 antag: D3 dopamine receptor (human) antagonism; max response, negative = inhibition, %; hit rate 2.5% among 360,000; D3R cells, DiscoveRx beta-arrestin luminescence, antagonist mode; stronger effect = lower value; P35462; in the data active = max response below about -50%; inconclusive = no clear call, values can overlap the other calls; also: % is scaled to controls: 0 for no effect and ±100 for the full control effect
#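 Cells expressing the human receptor were seeded at 1500 cells/well, incubated overnight at 37 degrees C in 5% CO2, then exposed to library compounds with dopamine controls for 90 minutes at 37 degrees C before luminescent detection.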
# The depositor's hits bear a star; i = inactive; ? = inconclusive; . = no result shown; [ ] = remark or other dose. Rows were chosen to be rich in hits. Some 2.8% of all compounds tested hit in one or more screens of this group. Unless noted, calls follow the shape of the dose curve; as a rule, active = well fitted curve in the direction sought with a large enough effect; inconclusive = small, poorly fitted or top-dose-only effect, or another doubt; inactive = no such curve, though single readings can be large; an effect the other way counts as inactive or inconclusive.
SMILES,MBNL1-CUG inh,DRD3 agonist,CBFb RUNX1 block,Integrin act MD,PTHR1 agonist,D3 antag
COc1cc(CN2CCNC(=O)C2CC(=O)N(Cc2nccn2C)C(C)C)cc(OC)c1 (stereo not drawn),5.3%,1.8,6.1%,0.0%,-11.3%,9.3
O=c1c2c(-c3ccccc3)csc2ncn1/N=C/c1cccc([N+](=O)[O-])c1O,8.8%,-15.1,-21.9%,18.6%,-2.2%,-51.8*
CCOC(=O)Cc1cc(-c2ccc(F)cc2)nc2ccc3ccccc3c12,.,1.9,2.2%,6.8%,-53.5%,25.7
COc1ccc(F)cc1-c1cc(C(=O)NCc2ccc(C(F)(F)F)cc2)[nH]n1,.,-20.7,.,.,-15.6%,-73.2*
CC1CC(C)CN(CC(=O)Nc2cc(S(=O)(=O)N3CCOCC3)ccc2N2CCCC2)C1 (stereo not drawn),.,0.9,.,0.3%,-19.9%,-3.6
C=CCn1c(N)cc(=O)nc1SCC(=O)N1CCN(c2ccc(F)cc2)CC1,1.2%,-8.1,5.2%,3.0%,13.9%[57.5 µM],-153.0*
CCC(=O)Oc1ccc(C/C(=N\O)c2ccc(O)cc2O)o1,-4.2%,55.9*,-10.9%,-53.7%,i,92.3
O=C(CN1CCCCC1)Nc1ccc(F)c(Cl)c1,1.4%,-2.9,0.6%,-6.7%,-15.3%[57.5 µM],-58.3*
CCCCN(C=O)c1c(CC)nc2c(OCc3ccc(Cl)cc3Cl)cccn12,.,-12.5,.,.,-87.5%,-56.9*
CC1CCCCC1NC(=O)COc1ccc(-n2cnnn2)cc1 (stereo not drawn),-0.3%,9.0,5.8%,-12.5%,-6.5%,27.0
COC(=O)c1sccc1NC(=O)CSc1ccccc1NS(=O)(=O)c1ccc(Cl)cc1,-14.3%,2.4,-3.2%,3.1%,-13.9%[57.5 µM],-59.3*
C=CCc1cccc(Cl)c1OCCCNC1CCCC1,-4.1%,-8.6,.,-83.1%,i,-89.0*
C=CC#CC1(O)CC(C)N(C)CC1C (stereo not drawn),.,6.4,-2.1%,?,i,-66.1*
CCCCN(C)c1c(C)nc2ccc(C(=O)N(C)CCN(C)C)cn12,.,-12.8,.,.,i,-71.4*
CCc1[nH]nc2c1C(c1ccc(Br)s1)C(C#N)=C(N)O2 (stereo not drawn),?,-2.3,0.3%,-66.2%,-14.5%,-55.6*
CCN(CC)CCC=C(c1cccs1)c1cccs1,.,-14.7,.,-9.3%,19.5%,-53.6*
CCC(Oc1ccc(F)cc1)C(=O)N1CCCCCCC1 (stereo not drawn),-2.7%,6.8,.,23.2%,-6.5%,-2.9
COC(=O)c1ccc(N)cc1O,-3.8%,-0.9,-1.8%,18.4%,-15.2%,5.7
CCCC(=O)OCCNc1cc(Sc2nccn2C)c2nonc2c1[N+](=O)[O-],?,-33.7,-12.8%,-46.4%,i,-91.9*
O=C(Nc1nc2c(s1)CCCC2)C1CCCN1C(=O)c1cccs1 (stereo not drawn),-2.3%,-4.7,-0.7%,4.3%,-67.2%[57.5 µM],-52.7*
COC(C[C@@H]1O[C@@H]1[C@@H](O)[C@H](C)OCc1ccccc1)OC,-2.9%,0.6,-1.5%,3.9%,-12.8%,0.0
CCOC(=O)c1c(-c2ccccc2)csc1NC(=O)c1cc(-c2cccc(Cl)c2)on1,.,-7.3,.,.,i,.
c1ccc(Nc2nc(N3CCNCC3)nc(N3CCOCC3)n2)cc1,-4.5%,-0.6,-1.5%,-63.6%,?,-79.3*
O=C1NC[C@H](CCCCN2CCN(Cc3ccccc3)C(=O)C2=O)N(CCC2CCCCC2)C1=O,.,32.7*,.,.,-16.2%,-26.8
CC1([N+](=O)[O-])COC2(OC1)C(=O)Nc1ccccc12 (stereo not drawn),-4.7%,-10.8,.,-18.7%,-4.2%,0.3
SMILES,MBNL1-CUG inh,DRD3 agonist,CBFb RUNX1 block,Integrin act MD,PTHR1 agonist,D3 antag
O=C(CSc1nnc(Cc2cccs2)n1C1CCCCC1)N1CCN(C(=O)c2ccco2)CC1,-0.5%,-7.6,5.8%,-20.7%,-5.6%[57.5 µM],-62.5*
COc1ccc(NC(=O)C2CCN(C(=O)Nc3ccccc3)CC2)cc1S(=O)(=O)N(C)C,.,-22.2,.,-3.8%,i,-66.6*
CCOC(=O)c1ccc(NC(=O)Cn2ncc(Cl)c(Cl)c2=O)cc1,.,-6.3,-20.7%,-60.8%,-49.8%,?
O=S(=O)(c1cccs1)N1CCN(CC(O)COC2CCCc3ccccc32)CC1 (stereo not drawn),-0.8%,4.3,2.8%,4.6%,-9.6%[57.5 µM],?
COC(=O)c1ccccc1NC(=O)CCC(=O)N1CC(C)Sc2ccccc21 (stereo not drawn),.,4.1,.,.,-44.2%,.
S=c1c2c(nc3nc[nH]n13)CCC2,-8.1%,-9.6,-11.3%,10.4%,-66.8%,-24.6
O=C(NCC1CCCO1)c1cc([N+](=O)[O-])ccc1N1CCC(Cc2ccccc2)CC1 (stereo not drawn),.,-9.6,.,7.9%,-18.0%,-16.6
CC1=C(C(=O)N2CCOCC2)CC(CC(=O)NCCc2ccccn2)C(=O)N1Cc1ccc(C(C)(C)C)cc1 (stereo not drawn),.,-2.5,.,-5.6%,-15.8%,-8.1
CN1CCS/C1=C\C=C1/SC(=S)N(CC(=O)O)C1=O,?,-15.8,-9.3%,6.0%,i,-68.3*
CSc1cccc(NC(=S)N(CCCN2CCCC2)Cc2cccs2)c1,-9.5%,-20.3,-6.8%,0.0%,i,-64.4*
O=C(CSc1nc2scc(-c3ccco3)c2c(=O)n1-c1ccccc1)N1CCOCC1,8.4%,30.7*,-0.4%,-17.6%,-3.9%[57.5 µM],12.3
O=C1c2cc(S(=O)(=O)NCCCO)ccc2-c2ccc(S(=O)(=O)NCCCO)cc21,?,2.0,-2.3%,3.3%,i,-50.8*
CCCCn1c(N)c(N(CC(C)C)C(=O)c2cc3c(s2)CCCCC3)c(=O)[nH]c1=O,.,-1.6,.,6.4%,-6.2%,7.1
CC(=O)NCCOc1ccc(C(=O)O)cc1,-1.0%,9.4,-1.9%,-14.1%,-19.8%[57.5 µM],-54.8*
O=C(NC1CCCCC1)C(CCc1ccccc1)N1CCOCC1 (stereo not drawn),.,0.7,.,.,-20.3%,1.0
Cc1cc(C)nc(SCC(=O)NCC2COc3ccccc3O2)n1 (stereo not drawn),.,5.2,.,-5.3%,1.6%,-14.1
COCCCNC(=O)CCCN1C(=O)CCn2nc(-c3cn(C)c4ccccc34)cc21,.,-2.5,.,.,22.4%,.
Cc1ccccc1-n1c(CSC(=N)N)nc2ccccc2c1=O,4.4%,-3.9,3.4%,-5.1%,-7.8%[57.5 µM],-72.2*
O=C(c1ccco1)N1CCN(CCCCOc2cccc3ccccc23)CC1,12.6%[11.5 µM],37.6*,-29.5%,-87.0%,-42.3%,?
O=C(NCc1ccccc1)C(c1ccc(-c2ccccc2)cc1)N1CCN(CCN2CCOCC2)CC1 (stereo not drawn),.,2.8,.,.,-2.9%,-12.7
Cn1c2c(c(=O)n(C)c1=O)CS(=O)c1ccccc1N2 (stereo not drawn),.,-1.6,.,.,-3.5%,-6.9

# Compound activity: PubChem, National Center for Advancing Translational Sciences (NCATS)
